Measured values: PubChem BioAssay (NCI)
This is part of a sample that, as a whole, favours compounds with a hit. Of some 83,000 tested, about 20% had one in any assay.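 Cell lines were cultured in 96-well plates, exposed to a single compound concentration, and assessed for percent growth 48 hours later.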 Unmarked numbers belong to inactive results. Active and inactive are the calls of the source. Rule for the calls: active = growth percent below 10; inactive = the rest.

Tests used:
Test in all cases: NCI-60 one-dose screen, 48 h (100 = growth as untreated, 0 = no growth, -100 = all killed)
Details in all cases: 10 µM unless noted
RPMI-8226 leukemia = system: RPMI-8226 leukemia
OVCAR-8 ovarian = system: OVCAR-8 ovarian
OVCAR-5 ovarian = system: OVCAR-5 ovarian
OVCAR-4 ovarian = system: OVCAR-4 ovarian
SK-OV-3 ovarian = system: SK-OV-3 ovarian
OVCAR-3 ovarian = system: OVCAR-3 ovarian
HS 578T breast = system: HS 578T breast
NCI/ADR-RES ovarian = system: NCI/ADR-RES ovarian
IGROV1 ovarian = system: IGROV1 ovarian

SMILES	growth (RPMI-8226 leukemia)	growth (OVCAR-8 ovarian)	growth (OVCAR-5 ovarian)	growth (OVCAR-4 ovarian)	growth (SK-OV-3 ovarian)	growth (OVCAR-3 ovarian)	growth (HS 578T breast)	growth (NCI/ADR-RES ovarian)	growth (IGROV1 ovarian)
Nc1ccn(-c2ccc(Br)cc2)c(=O)n1	95.9%	117%	84%	104%	162%	48%	122%	89.5%	–
COc1ccc(/C=C/C(=O)c2ccc(O)c(CN3CCN(c4cc5c(cc4F)c(=O)c(C(=O)O)cn5C4CC4)CC3)c2)cc1	-3.49% (active)	13.2%	47.5%	–	46.5%	19.1%	35.4%	43.1%	33.8%
COc1ccc(-c2nc3ccc(-c4nc5ccc(N6CCN(c7ccccc7)CC6)cc5[nH]4)cc3[nH]2)cc1OC	-23% (active)	-4.55% (active)	-44.1% (active)	–	107%	-68.3% (active)	-0.217% (active)	67.3%	16.2%
COc1cc(C=Nc2oc(-c3ccccc3)c(-c3ccccc3)c2C#N)cc(CN2CCCCC2)c1O	100%	105%	97%	–	116%	110%	95.9%	95.7%	99.6%
CC(C)(O)c1cn(CCCCN2C(=O)C(=O)c3ccccc32)nn1	95.9%	102%	96.4%	–	95.7%	109%	99.6%	99.9%	102%
c1ccc(-c2c(-c3ccccc3)[n+](Cc3ccc4ccccc4c3)c(-c3ccc(-c4nc5ccccc5s4)cc3)n2Cc2ccc3ccccc3c2)cc1	-40.5% (active)	-85.4% (active)	-93% (active)	–	-97.4% (active)	-89.4% (active)	-45.3% (active)	-52.1% (active)	-84.8% (active)
O=C(N=Nc1c(O)[nH]c2ccc(Br)cc12)c1cc(-c2ccccc2)on1	–	104%	98.9%	94.9%	111%	115%	99.1%	103%	101%
C=C(C)[C@@H]1CC[C@]2(C(=O)OC)CC[C@]3(C)[C@H](CC[C@@H]4[C@@]5(C)C/C(=C/c6ccc(OC)cc6)C(=O)C(C)(C)[C@@H]5CC[C@]43C)[C@@H]12	54.8%	102%	–	85.8%	102%	86.7%	94.9%	93.2%	100%
Cc1nc2ccccc2n1C(=O)C[C@@H]1NC(=S)NC1=O	111%	93.6%	–	101%	100%	108%	104%	101%	94.8%
COc1ccc(-c2nc3ccc(-c4nc5ccc(N6CCN(C)CC6)cc5[nH]4)cc3[nH]2)cc1OC	110%	55.8%	–	68.4%	74.2%	30.4%	72.2%	103%	79.6%
N#Cc1c(-c2ccc(Cl)cc2)nc(N=Nc2c(O)[nH]c3ccc(Cl)cc23)nc1N1CCOCC1	119%	100%	98.9%	–	96.1%	115%	94%	88.3%	92.5%
COc1cc(/C=C/C(=O)c2ccc(O)c(CN3CCN(c4cc5c(cc4F)c(=O)c(C(=O)O)cn5C4CC4)CC3)c2)cc(OC)c1OC	–	30.8%	65.5%	49.8%	89.2%	14%	38.1%	54.6%	55%
COc1cccc(-c2nc3sccn3c2-c2ccnc(NCCCNS(=O)(=O)c3cccc(F)c3)c2)c1	–	14.4%	59.4%	20.2%	54.3%	39.6%	57.7%	4.88% (active)	27.7%
C=CC(=O)Nc1cccc(Nc2nc(SC)nc(-c3cccc([N+](=O)[O-])c3)c2C#N)c1	48.2%	43.4%	–	32.9%	74.3%	19.9%	53.7%	61.8%	54.9%
COc1cc2nnc3c4cccnc4[nH]c3c2cc1OC	–	-15.2% (active)	75%	29.8%	81.7%	30.5%	58.5%	23.4%	–
COc1cccc(-c2nc3sccn3c2-c2ccnc(NCCNS(=O)(=O)c3ccccc3)c2)c1	-27.1% (active)	13.9%	–	15.2%	42%	42.2%	35.7%	6.38% (active)	25.5%
C=CC(=O)Nc1cccc(-c2nc(SC)nc(Nc3cccc(OC)c3)c2C#N)c1	40%	–	103%	62.5%	73.5%	52.1%	49.3%	49.2%	65.9%
COc1ccc(-c2nc3ccc(-c4nc5ccc(N6CCN(c7ccncc7)CC6)cc5[nH]4)cc3[nH]2)cc1OC	–	34.6%	87.2%	26.5%	73.6%	4.61% (active)	44.1%	96.9%	65.2%
Cc1ccc(NS(=O)(=O)c2ccc(-c3cnc(C4CC4)o3)cc2)cc1C	12.4%	28.2%	37.6%	–	30.7%	-1.67% (active)	14.3%	-10.9% (active)	29.5%
Cc1c(/C=C/[N+](=O)[O-])ccc2c1[nH]c1ccccc12	-15% (active)	–	106%	116%	114%	123%	104%	108%	101%
Nc1nc2ncc(CCNc3ccc(C(=O)O)cc3)nc2c(=O)[nH]1	99.4%	108%	–	127%	115%	128%	117%	115%	113%
O=C(COc1ccc(/C=C2\CSc3ccccc3C2=O)cc1)Nc1nccs1	-11% (active)	–	92.6%	104%	127%	87.5%	135%	80.1%	-51.8% (active)
